Screening data: PubChem BioAssay, Sanford-Burnham Center for Chemical Genomics
The full list was thinned out, with hits kept by preference.
ER stress death: ER stress cell death inhibition. hit rate 0.33% among 48,000. CSM14.1 thapsigargin ER stress survival, ATP luminescence. relative survival (cellular ATP), % at 15 µg/mL (by protocol). AID 1010;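 active = survival measured by cellular ATP above 50% at 15 µg/ml in the first screen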;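 note: cell death triggered by about 15 µM thapsigargin; ATP read 24 h after thapsigargin was added; plate controls were thapsigargin with DMSO for no effect and DMSO without thapsigargin for full effect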
An asterisk follows results filed as active.

SMILES	ER stress death
Cc1cccc(OCC(=O)NC2CCCCCC2)c1	2
Cc1ccc(C(=O)Nc2ncccn2)o1	-5
COc1ccc(CCNC(=O)/C(=C/c2ccc(Cl)cc2)NC(=O)c2ccc(C)cc2)cc1OC	0
O=C1CC(c2ccccc2)CC2=C1C(c1ccc(F)cc1)Nc1ccccc1N2 (centres undefined)	8
Cc1ccc(C(=O)Nc2ccc(S(=O)(=O)N3CCc4ccccc43)cc2)cc1	1
O=C(O)C1C2CCC(O2)C1C(=O)N1CCN(C(c2ccccc2)c2ccccc2)CC1 (centres undefined)	-3
Cc1nc(CN2C(=O)c3ccccc3C2=O)cs1	11
O=C1CC(c2ccc3c(c2)OCO3)CC2=C1C(c1cc3c(cc1Br)OCO3)Nc1ccccc1N2 (centres undefined)	6
COc1ccc(CCNC(=O)/C(=C/c2ccc(C(C)C)cc2)NC(=O)c2ccccc2)cc1OC	79*
COc1ccccc1C(=O)Nc1ccc(F)c(Cl)c1	11
FC(F)(F)c1ccc2nnc(-c3cc(Br)ccc3OCc3ccccc3)n2c1	2
CCC(=O)NC(c1ccc(N(C)C)cc1)c1ccc2cccnc2c1O (centres undefined)	59*
O=C(NC(=S)Nc1ccc(F)cc1)c1ccc(Cl)cc1	0
COc1ccc(C(=O)Nc2ccccc2)cc1NC(=O)COc1ccc(F)cc1	16
COc1ccc(CN2CCN(C(=O)c3cccc(F)c3)CC2)cc1OCc1ccccc1	23
O=C(Nc1ccc(O)c(-c2nc3ccccc3s2)c1)c1cc([N+](=O)[O-])ccc1Cl	60*
C=CCN1C(=O)/C(=C\c2cc(Cl)cc(Br)c2O)SC1=S	-1
COc1cccc(CN2CCN(C(=O)c3ccc(-c4ccccc4)cc3)CC2)c1OC	113*
O=C1C(=O)N(CCCn2ccnc2)C(c2ccccc2[N+](=O)[O-])/C1=C(\O)c1ccc(Cl)cc1 (centres undefined)	7
Cc1cccc(OCC(=O)Nc2nc3ccccc3s2)c1	6
O=CNC(NC(=S)Nc1cc(Cl)ccc1Cl)C(Cl)(Cl)Cl (centres undefined)	2
O=C1CC(c2ccccc2)CC2=C1C(c1cccnc1)Nc1ccc(C(=O)c3ccccc3)cc1N2 (centres undefined)	102*
COc1ccccc1C1/C(=C(/O)c2ccccc2)C(=O)C(=O)N1c1cccc(Br)c1 (centres undefined)	8
COc1cc(NC(=O)c2ccc(-c3ccc(Cl)cc3)o2)ccc1NC(=O)c1ccco1	-1
O=C1CCCC2=C1C(c1ccc(F)cc1)Nc1ccc(C(=O)c3ccccc3)cc1N2 (centres undefined)	4
COCC(=O)Nc1ccc(F)cc1F	17
O=C(Nc1ccc(O)c(-c2nc3ccccc3s2)c1)c1cccc(Cl)c1Cl	-1
